# According to PubChem BioAssay:
# The source made the active and inactive calls.
# Key:
# [1] = test system: PRMT1 (protein arginine N-methyltransferase 1); experiment: small molecules binding arginine methyltransferase PRMT1 – biochemical, small-molecule microarray, 635 nm fluorescence, primary screen (AID 1088); conditions: higher = more signal;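 note: binding of Prmt1 protein to compounds spotted on small-molecule microarray slides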
# [2] = growth effects on S. cerevisiae YJM789 – YJM789 clinical isolate, OD600, 24 h, basal, primary screen (AID 1089); conditions: higher = more signal, called active from +8 up or from −8 down;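 note: growth of clinical yeast isolate S. cerevisiae YJM 789 seeded 1000 cells per well; test concentration not given here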
# [3] = S. pombe growth modifiers, basal conditions – strain 972, OD600, 24 h, no modulator, primary screen (AID 1090);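 note: basal condition with compound alone and no growth modifier present; test concentration not given here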; conditions: S. pombe 972 growth, higher = more signal, called active from +8 up or from −8 down
# [4] = budding yeast growth modifiers under rapamycin – strain BY4716, OD600, 96 h, primary screen (AID 1091); note: test concentration not given here; conditions: S. cerevisiae BY4716 + rapamycin, higher = more signal, called active from +8 up or from −8 down
# [5] = biological target: Torsin-1A-interacting protein 2 (Homo sapiens) (UniProt Q8NFQ8); experiment: small molecules binding lysate-expressed LULL1 – cell lysate, human LULL1 lysate, 635/667 nm fluorescence, primary screen (AID 1092); conditions: small-molecule microarray, hLULL1 lysate binding, 635 nm fluorescence; higher = more signal;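 note: probe is lysate of COS7 cells overexpressing human LULL1; score merges per-feature 667 nm fluorescence with signal-to-noise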
# [6] = optical density change of DRC41 E. coli – strain DRC41, OD650, 24 h, E. coli filamentation project, primary screen (AID 1093);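 note: MC1000 strain lacking acrAB efflux and sulA so SOS filamentation is blocked; test concentration not given here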; conditions: E. coli DRC41 growth, higher = more signal, called active from +8 up or from −8 down
# [7] = probe aLefty2 binding to arrayed compounds – biochemical, biotinylated probe, 635/667 nm fluorescence, primary screen (AID 1094); conditions: small-molecule microarray, higher = more signal;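 note: score merges spot fluorescence near 667 nm with spot signal-to-noise ratio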
# [8] = test system: Noggin (protein binding on small-molecule microarray); experiment: small molecules binding Noggin protein – biochemical, 635/667 nm fluorescence, primary screen (AID 1095); conditions: 635 nm fluorescence, higher = more signal;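 note: score merges 667 nm feature fluorescence with signal to noise over triplicate slides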
# [9] = biological target: Neurogenic locus notch homolog protein 3 (Homo sapiens) (UniProt Q9UM47); experiment: small molecules binding NOTCH3 protein – biochemical, 635/667 nm fluorescence, primary screen (AID 1096); conditions: small-molecule microarray, 635 nm fluorescence, higher = more signal
# [10] = probe aEGFR binding to arrayed compounds – biochemical, biotinylated probe, 635/667 nm fluorescence, primary screen (AID 1097); conditions: small-molecule microarray, higher = more signal;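 note: probe is a biotinylated anti-EGFR antibody binding compounds printed on slides; score combines fluorescence near 667 nm and signal to noise of each spot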
# [11] = test system: Plasmodium falciparum Sir2 (PF13_0152, Sir2A); experiment: Plasmodium falciparum Sir2A binding compounds – biochemical, small-molecule microarray, 635 nm fluorescence, primary screen (AID 1098); conditions: fluorescence 635 nm, higher = more signal;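 note: score merges spot fluorescence intensity with its signal-to-noise ratio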
# [12] = probe aDKK1 binding to arrayed compounds – biochemical, biotinylated probe, 635/667 nm fluorescence, primary screen (AID 1099); conditions: small-molecule microarray, higher = more signal;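 note: score merges 667nm spot fluorescence with signal to noise across triplicate slides; reference of the scale not given here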
# [13] = probe aCHRDL2 binding to arrayed compounds – biochemical, biotinylated probe, 635/667 nm fluorescence, primary screen (AID 1100); conditions: small-molecule microarray, higher = more signal
# [14] = change in splice reporter luminescence, either direction, cell-based, HEK293, spliceosome inhibition project, primary screen (AID 1101); conditions: HEK293 splicing luciferase reporter, 24 h, higher = more signal, called active from +8 up or from −8 down;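 note: HEK293 cells carrying a splicing-competent luciferase reporter gene; test concentration not given here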
# [15] = biological target: Fibroblast growth factor 10 (Homo sapiens) (UniProt O15520); experiment: compounds binding fibroblast growth factor 10 – biochemical, small-molecule microarray, 635 nm fluorescence, primary screen (AID 1102); conditions: FGF10 binding, fluorescence 635 nm, higher = more signal
# [16] = test system: glycogen synthase kinase-3 (GSK3A per assay name; protocol says GSK3B); experiment: compounds binding glycogen synthase kinase-3 – biochemical, small-molecule microarray, 635 nm fluorescence, GSK3A, primary screen (AID 1103); conditions: fluorescence 635 nm, higher = more signal; note: the record names both GSK3A and GSK3B
# [17] = biological target: Epidermal growth factor receptor (Homo sapiens) (UniProt P00533); experiment: compounds binding epidermal growth factor receptor – biochemical, small-molecule microarray, 635 nm fluorescence, primary screen (AID 1104); conditions: EGFR binding, higher = more signal;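 note: score merges 667 nm emission intensity with spot signal to noise over triplicate slides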
# [18] = biological target: Follistatin-related protein 3 (Homo sapiens) (UniProt O95633); experiment: compounds binding follistatin-related protein 3 – biochemical, small-molecule microarray, 635 nm fluorescence, primary screen (AID 1105); conditions: FSTL3 binding, higher = more signal;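 note: score merges emission near 667 nm and signal to noise per printed spot across three slides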
# [19] = biological target: Dickkopf-related protein 1 (Homo sapiens) (UniProt O94907); experiment: small molecules binding DKK1 protein – biochemical, small-molecule microarray, 635 nm fluorescence scan, primary screen (AID 1106); conditions: higher = more signal;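 note: score merges emission near 667 nm with signal to noise over three replicate slides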
# [20] = test system: Inhibin beta A chain (activin A); experiment: small molecules binding activin A – biochemical, small-molecule microarray, 635 nm fluorescence scan, primary screen (AID 1107); conditions: INHBA, higher = more signal;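 note: mouse activin A protein probed at 4.33 µg/mL on printed slides; score merges bound-protein fluorescence near 667 nm with spot signal-to-noise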
# Torsin-1A-interacting protein 2 (Homo sapiens), sequence (Q8NFQ8 whole entry, looked up): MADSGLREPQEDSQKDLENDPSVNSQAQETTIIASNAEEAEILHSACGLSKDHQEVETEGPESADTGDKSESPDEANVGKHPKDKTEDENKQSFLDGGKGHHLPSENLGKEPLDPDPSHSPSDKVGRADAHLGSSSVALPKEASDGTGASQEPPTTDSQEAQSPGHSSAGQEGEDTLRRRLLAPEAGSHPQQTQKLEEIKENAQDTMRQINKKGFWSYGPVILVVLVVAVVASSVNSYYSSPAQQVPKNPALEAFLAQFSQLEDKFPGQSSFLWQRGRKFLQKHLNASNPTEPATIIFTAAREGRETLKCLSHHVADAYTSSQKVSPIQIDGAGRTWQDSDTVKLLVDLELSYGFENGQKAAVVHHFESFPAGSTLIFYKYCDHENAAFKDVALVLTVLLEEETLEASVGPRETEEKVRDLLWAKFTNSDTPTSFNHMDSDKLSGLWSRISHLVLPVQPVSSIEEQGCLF
# Epidermal growth factor receptor (Homo sapiens), sequence (P00533 whole entry, looked up): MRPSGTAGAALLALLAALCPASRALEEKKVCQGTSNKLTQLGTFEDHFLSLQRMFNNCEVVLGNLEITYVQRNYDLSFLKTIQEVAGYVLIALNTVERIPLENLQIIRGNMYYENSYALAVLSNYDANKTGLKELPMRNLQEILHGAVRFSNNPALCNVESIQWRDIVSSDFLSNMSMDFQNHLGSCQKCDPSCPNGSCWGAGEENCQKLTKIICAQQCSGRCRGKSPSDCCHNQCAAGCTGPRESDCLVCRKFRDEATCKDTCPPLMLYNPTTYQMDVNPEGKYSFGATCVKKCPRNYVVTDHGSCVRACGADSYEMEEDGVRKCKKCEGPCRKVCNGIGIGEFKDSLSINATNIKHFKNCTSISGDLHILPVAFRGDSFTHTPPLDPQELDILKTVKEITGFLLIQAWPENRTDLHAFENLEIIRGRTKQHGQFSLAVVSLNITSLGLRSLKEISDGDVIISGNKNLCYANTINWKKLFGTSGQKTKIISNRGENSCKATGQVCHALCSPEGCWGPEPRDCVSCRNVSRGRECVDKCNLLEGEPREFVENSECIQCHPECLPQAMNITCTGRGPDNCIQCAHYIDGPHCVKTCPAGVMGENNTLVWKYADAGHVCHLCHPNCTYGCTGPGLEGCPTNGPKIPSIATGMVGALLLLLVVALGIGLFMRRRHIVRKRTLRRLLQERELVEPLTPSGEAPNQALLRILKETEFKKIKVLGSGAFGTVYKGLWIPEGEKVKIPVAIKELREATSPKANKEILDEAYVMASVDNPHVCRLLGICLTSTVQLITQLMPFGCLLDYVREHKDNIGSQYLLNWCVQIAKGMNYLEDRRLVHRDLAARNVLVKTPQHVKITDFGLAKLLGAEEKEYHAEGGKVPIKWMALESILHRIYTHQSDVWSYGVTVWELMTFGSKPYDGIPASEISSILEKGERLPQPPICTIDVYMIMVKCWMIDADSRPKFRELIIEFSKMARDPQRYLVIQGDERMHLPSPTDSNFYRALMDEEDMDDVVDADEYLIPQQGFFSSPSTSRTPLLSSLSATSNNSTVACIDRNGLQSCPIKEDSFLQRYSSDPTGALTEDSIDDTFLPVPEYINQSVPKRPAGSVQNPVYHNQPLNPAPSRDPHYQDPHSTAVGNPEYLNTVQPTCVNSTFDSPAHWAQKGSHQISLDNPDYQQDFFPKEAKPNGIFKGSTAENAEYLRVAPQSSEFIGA
# Dickkopf-related protein 1 (Homo sapiens), sequence (O94907 whole entry, looked up): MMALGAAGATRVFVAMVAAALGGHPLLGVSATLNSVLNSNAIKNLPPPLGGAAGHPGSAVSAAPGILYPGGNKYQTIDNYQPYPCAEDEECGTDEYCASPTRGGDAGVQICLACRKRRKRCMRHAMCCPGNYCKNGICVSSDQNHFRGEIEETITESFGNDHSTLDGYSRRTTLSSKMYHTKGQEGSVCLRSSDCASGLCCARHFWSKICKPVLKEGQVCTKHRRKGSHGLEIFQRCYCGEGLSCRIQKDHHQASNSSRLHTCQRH
# Follistatin-related protein 3 (Homo sapiens), sequence (O95633 whole entry, looked up): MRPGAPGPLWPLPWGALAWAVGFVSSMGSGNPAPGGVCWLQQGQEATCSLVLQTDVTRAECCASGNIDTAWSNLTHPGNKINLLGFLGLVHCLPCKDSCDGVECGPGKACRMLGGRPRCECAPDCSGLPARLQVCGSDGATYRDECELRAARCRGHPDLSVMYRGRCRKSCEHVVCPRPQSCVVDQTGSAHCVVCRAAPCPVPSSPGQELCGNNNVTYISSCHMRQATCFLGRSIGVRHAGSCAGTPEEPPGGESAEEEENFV
# Neurogenic locus notch homolog protein 3 (Homo sapiens), sequence (Q9UM47 whole entry, looked up): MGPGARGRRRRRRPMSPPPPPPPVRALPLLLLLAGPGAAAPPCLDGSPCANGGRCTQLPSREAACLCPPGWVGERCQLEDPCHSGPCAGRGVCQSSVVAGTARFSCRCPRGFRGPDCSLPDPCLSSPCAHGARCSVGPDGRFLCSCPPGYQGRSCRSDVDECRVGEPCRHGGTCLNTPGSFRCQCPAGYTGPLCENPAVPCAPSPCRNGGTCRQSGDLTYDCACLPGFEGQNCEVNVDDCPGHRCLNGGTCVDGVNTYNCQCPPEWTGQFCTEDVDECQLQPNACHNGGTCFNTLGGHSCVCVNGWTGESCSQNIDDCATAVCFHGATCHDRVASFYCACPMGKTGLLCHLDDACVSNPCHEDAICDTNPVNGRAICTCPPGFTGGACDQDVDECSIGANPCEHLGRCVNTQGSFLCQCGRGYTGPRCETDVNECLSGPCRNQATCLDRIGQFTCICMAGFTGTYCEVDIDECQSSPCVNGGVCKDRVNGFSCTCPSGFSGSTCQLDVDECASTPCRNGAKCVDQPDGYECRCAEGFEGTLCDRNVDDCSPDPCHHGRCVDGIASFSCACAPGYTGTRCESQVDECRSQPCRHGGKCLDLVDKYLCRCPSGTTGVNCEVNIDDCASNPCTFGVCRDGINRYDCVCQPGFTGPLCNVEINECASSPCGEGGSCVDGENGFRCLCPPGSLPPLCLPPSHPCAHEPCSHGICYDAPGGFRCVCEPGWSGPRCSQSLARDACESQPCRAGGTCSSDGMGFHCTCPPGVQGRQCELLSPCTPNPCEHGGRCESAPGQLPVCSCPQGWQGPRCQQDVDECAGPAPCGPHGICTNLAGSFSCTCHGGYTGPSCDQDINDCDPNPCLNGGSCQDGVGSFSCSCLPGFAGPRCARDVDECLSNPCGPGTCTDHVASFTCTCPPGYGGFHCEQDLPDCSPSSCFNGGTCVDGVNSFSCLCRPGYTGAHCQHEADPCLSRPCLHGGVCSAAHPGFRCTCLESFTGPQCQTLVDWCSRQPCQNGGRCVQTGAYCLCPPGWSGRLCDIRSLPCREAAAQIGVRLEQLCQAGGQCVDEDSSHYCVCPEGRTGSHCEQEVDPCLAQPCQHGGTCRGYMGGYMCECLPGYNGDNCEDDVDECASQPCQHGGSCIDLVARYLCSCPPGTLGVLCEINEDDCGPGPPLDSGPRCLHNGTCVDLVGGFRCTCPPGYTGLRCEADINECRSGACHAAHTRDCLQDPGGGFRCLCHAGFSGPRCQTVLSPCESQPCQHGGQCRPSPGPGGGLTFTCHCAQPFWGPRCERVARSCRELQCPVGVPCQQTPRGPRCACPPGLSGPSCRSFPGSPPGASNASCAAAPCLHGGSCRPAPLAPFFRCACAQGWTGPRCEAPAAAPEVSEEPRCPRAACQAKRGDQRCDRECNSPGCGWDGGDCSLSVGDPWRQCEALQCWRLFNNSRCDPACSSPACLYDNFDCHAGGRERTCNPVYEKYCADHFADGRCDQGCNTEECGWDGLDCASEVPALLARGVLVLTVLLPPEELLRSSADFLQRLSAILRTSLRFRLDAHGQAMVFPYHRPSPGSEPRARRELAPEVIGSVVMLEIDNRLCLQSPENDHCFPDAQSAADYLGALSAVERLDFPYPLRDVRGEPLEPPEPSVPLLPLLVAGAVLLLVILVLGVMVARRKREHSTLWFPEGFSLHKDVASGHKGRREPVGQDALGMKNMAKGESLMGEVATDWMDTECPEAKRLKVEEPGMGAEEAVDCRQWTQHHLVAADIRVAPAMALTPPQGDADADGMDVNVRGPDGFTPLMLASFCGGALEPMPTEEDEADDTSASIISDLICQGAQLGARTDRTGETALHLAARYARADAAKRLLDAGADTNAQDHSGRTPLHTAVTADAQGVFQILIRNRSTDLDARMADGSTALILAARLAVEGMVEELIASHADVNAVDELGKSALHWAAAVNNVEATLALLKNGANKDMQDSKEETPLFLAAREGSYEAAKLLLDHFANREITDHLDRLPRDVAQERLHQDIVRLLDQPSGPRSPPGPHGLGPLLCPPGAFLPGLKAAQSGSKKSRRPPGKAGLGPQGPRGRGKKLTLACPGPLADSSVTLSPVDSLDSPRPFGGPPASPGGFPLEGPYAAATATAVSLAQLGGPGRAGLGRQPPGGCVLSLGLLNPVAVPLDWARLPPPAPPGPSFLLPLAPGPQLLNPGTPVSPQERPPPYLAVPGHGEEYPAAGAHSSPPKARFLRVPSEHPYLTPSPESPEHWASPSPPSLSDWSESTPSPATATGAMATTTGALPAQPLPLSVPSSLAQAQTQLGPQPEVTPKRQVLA
# Fibroblast growth factor 10 (Homo sapiens), sequence (O15520 whole entry, looked up): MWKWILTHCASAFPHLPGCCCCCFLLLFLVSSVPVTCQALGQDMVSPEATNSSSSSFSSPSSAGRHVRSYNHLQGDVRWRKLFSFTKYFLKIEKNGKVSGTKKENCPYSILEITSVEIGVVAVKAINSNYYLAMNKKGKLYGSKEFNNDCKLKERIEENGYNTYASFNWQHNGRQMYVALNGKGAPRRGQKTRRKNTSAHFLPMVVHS
SMILES,composite z-score [1],z-score [2],z-score [3],z-score [4],composite z-score [5],z-score [6],composite z-score [7],composite z-score [8],composite z-score [9],composite z-score [10],composite z-score [11],composite z-score [12],composite z-score [13],z-score [14],composite z-score [15],composite z-score [16],composite z-score [17],composite z-score [18],composite z-score [19],composite z-score [20]
CC(=O)OC[C@H]1O[C@H](CCON=C(C)C)C=C[C@@H]1OC(C)=O,0.0126,0.765 (inactive),0.568 (inactive),0.748 (inactive),0.24,0.193 (inactive),-0.152,0.373,0.0158,-0.0364,0.475,-0.22,0.116,0.384 (inactive),-0.0068,-0.329,0.187,0.296,0.41,1.12
CCN1C(=O)[C@H]2[C@H]3[C@H](O)[C@H](O)CC(=NOCC[C@@H]4C=C[C@H](OC(C)=O)[C@@H](COC(C)=O)O4)[C@@H]3CC[C@H]2C1=O,-0.001,0.826 (inactive),-0.473 (inactive),0.0739 (inactive),0.506,0.0628 (inactive),0.0819,0.478,1,-0.0208,0.0458,-0.107,-0.426,-0.0787 (inactive),0.476,0.0008,0.498,0.38,0.476,0.079
COc1cccc([C@H]2Oc3ccc(OC)cc3C(=NOCC[C@@H]3C=C[C@H](OC(C)=O)[C@@H](COC(C)=O)O3)[C@@H]2O)c1,0.829,0.243 (inactive),0.594 (inactive),0.0357 (inactive),1,0.677 (inactive),-0.0769,0.475,0.647,0.0281,1.21,0.0266,-0.153,-0.019 (inactive),0.696,0.321,0.274,0.795,0.718,0.842
O=C1CCCC=C1C(O)C1CCCCC1 (stereo not given),-0.784,-0.711 (inactive),0.214 (inactive),-0.478 (inactive),0.2,0.805 (inactive),-0.0279,-0.0241,0.0627,-0.294,-0.895,-0.214,-0.476,0.301 (inactive),0.42,-0.0973,0.309,0.324,0.165,0.615
CCCCOC(OCCCC)C(O)CSc1ccc2ccccc2c1 (stereo not given),0.642,0.12 (inactive),-2.25 (inactive),0.594 (inactive),0.556,-0.419 (inactive),-0.136,0.542,0.776,-0.15,0.302,0.166,-0.392,-0.0185 (inactive),0.379,0.68,0.549,0.589,0.486,0.251
O=C1[C@H]2[C@H]3[C@H](O)[C@H](O)CC(=NOC[C@@H](O)COCc4ccco4)[C@@H]3CC[C@H]2C(=O)N1Cc1ccc2c(c1)OCO2,1.4,0.421 (inactive),0.674 (inactive),0.463 (inactive),-0.689,2.06 (inactive),-0.172,1.17,-0.177,-0.0177,0.867,-0.387,-1.42,-0.119 (inactive),-0.454,1.3,1.15,0.9,1.47,0.506
CO[C@@H](C1CCCCC1)[C@@H](C)[C@H](OCc1cccc(Br)c1)[C@@H](C)CO,0.0812,-0.407 (inactive),-16.4 (active),-1.11 (inactive),0.366,0.114 (inactive),-0.181,0.307,0.322,-0.0549,-0.317,-0.359,-0.426,0.899 (inactive),0.512,-0.314,0.823,0.171,0.385,0.247
COC(=O)[C@@H]1CC[C@H](C)[C@@H](c2ccc(C)cc2)N1C(=O)c1ccc(C=NOC[C@H]2O[C@H](c3ccccc3)C=C[C@@H]2Oc2ccc(OC)cc2)cc1,0.391,0.456 (inactive),0.267 (inactive),0.0902 (inactive),-0.703,-0.234 (inactive),-0.0977,-0.0296,0.107,-0.0682,0.198,-0.0428,-0.32,-0.0767 (inactive),0.3,-0.245,0.331,-0.189,0.15,1.24
C#CCCCON=C1C[C@@H](O)[C@@H](O)[C@@H]2[C@@H]3C(=O)N([C@@H](C)c4ccccc4)C(=O)[C@@H]3CC[C@@H]12,-0.0587,0.837 (inactive),1.4 (inactive),1.26 (inactive),-0.148,0.761 (inactive),-0.161,-0.225,-0.746,-0.1,0.563,-0.292,0.0951,-0.0154 (inactive),-0.723,-0.521,0.377,-0.447,-0.67,0.718
CC(C)=CCCC(C)=CCON=C1C[C@@H](O)[C@@H](O)[C@@H]2[C@@H]3C(=O)N([C@@H](C)c4ccccc4)C(=O)[C@@H]3CC[C@@H]12,-0.744,-0.208 (inactive),0.301 (inactive),-0.362 (inactive),0.676,0.215 (inactive),-0.166,0.331,0.508,-0.111,0.277,-0.213,-0.572,-0.168 (inactive),0.461,0.598,0.407,0.319,0.134,0.521
